Screening results (PubChem)
MEX-5 binding: MEX-5 zinc finger RNA-binding disruptors – biochemical, C. elegans, fluorescence polarization, MLPCN library, primary screen | Zinc finger protein mex-5 (Caenorhabditis elegans), Q9XUB2 | MEX-5/FITC-TCR2 RNA binding; hits give low values | activity score (negative = inhibition of binding), % at 10 µM | 300,000 compounds, 0.38% hits;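 active = inhibition past about -25% in most replicates, and total fluorescence under double the plate's negative control median, limit read from the data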;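 also: 0% = DMSO and -100% = 5 µM competing unlabeled TCR2 RNA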
GLD-1 RNA inh: GLD-1/TGE RNA complex disruptors, primary screen, biochemical, fluorescence polarization; inhibition, % at 5.96 µM; 320,000 compounds, 0.44% hits; purified GLD-1 + fluorescein TGE RNA; Female germline-specific tumor suppressor gld-1 (Caenorhabditis elegans), Q17339;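 active = percent inhibition above a per-plate cutoff, the plate mean of test compounds plus 3 SD, cut at about 30% in these data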;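 also: 0% = DMSO wells with GLD-1 and probe and 100% = wells lacking GLD-1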
MCL1 BIM primary: inhibitors of MCL1 binding to BIM-BH3, primary screen, biochemical, fluorescence polarization; Induced myeloid leukemia cell differentiation protein Mcl-1 (Homo sapiens), Q07820; GST-MCL1 / FITC-Bim-BH3 fluorescence polarization; inhibition, % at 10.9 µM; 320,000 compounds, 0.68% hits; AID 2057, 2009;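 active = inhibition above the mean inhibition of all tested compounds plus 3 SD, set per campaign, cut at about 40% in these data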;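 also: 0% = DMSO wells and 100% = unlabeled Bim-BH3 peptide control; higher means more loss of mP so more displacement of Bim peptide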
EBV gp42 inh: Epstein-Barr virus gp42 inhibitors, primary screen, biochemical, uHTS, fluorescence polarization; Glycoprotein 42 (Epstein-Barr virus (strain AG876)), Q1HVG2; Fluorescence polarization binding assay, mP read-out; inhibition, % (tested at 21.74 µM); 220,000 compounds, 0.42% hits; in the data active = inhibition above about 50%
eLon inh: inhibitors of E. coli Lon protease, primary screen, biochemical, fluorescence polarization; P0A9M0; purified E. coli Lon protease; inhibition, % at 7.94 µM; 360,000 compounds, 0.42% hits; AID 602123, 2011; in the data active = inhibition above about 13%, passing the limit was not always enough;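 also: 0% = enzyme with probe and DMSO and 100% = no enzyme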
Target sequence (P0A9M0 whole entry, looked up): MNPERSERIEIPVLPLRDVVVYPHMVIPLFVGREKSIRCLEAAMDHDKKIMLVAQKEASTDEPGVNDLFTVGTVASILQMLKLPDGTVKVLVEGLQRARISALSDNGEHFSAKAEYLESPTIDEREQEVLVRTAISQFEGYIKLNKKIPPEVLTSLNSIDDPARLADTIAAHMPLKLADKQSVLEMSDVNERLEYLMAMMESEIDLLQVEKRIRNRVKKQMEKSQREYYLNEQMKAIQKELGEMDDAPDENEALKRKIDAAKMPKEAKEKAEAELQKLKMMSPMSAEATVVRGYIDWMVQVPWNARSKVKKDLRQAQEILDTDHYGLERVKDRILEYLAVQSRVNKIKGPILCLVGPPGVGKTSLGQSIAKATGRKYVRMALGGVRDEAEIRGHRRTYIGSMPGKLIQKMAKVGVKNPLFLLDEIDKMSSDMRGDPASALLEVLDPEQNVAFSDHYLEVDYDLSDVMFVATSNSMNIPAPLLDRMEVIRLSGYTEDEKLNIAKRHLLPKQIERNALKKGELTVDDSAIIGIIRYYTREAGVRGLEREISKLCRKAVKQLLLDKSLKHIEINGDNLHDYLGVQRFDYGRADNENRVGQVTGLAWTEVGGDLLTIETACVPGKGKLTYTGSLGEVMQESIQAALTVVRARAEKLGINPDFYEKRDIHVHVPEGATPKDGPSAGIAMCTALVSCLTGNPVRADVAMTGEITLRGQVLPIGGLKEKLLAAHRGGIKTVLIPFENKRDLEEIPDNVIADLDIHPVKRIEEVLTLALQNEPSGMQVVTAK
BCLXL inh: inhibitors of human Bcl-xL, primary screen, biochemical, fluorescence polarization, HTS. Bcl-2-like protein 1 (Homo sapiens), Q07817. GST-Bcl-xL / FITC-Bim BH3 peptide fluorescence polarization. inhibition, % at 10.9 µM. 320,000 compounds, 0.7% hits. AID 2129, 2009;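 active = inhibition above the mean of all tested compounds plus 3 SD, cutoff set per campaign, cut at about 30% in these data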;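 also: 0% = DMSO wells and 100% = unlabeled Bim-BH3 peptide competitor; inhibitors lower millipolarization by displacing the labeled peptide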
GLD1 RNA confirm: GLD-1/TGE RNA binding inhibitors, retest, confirmation, biochemical, fluorescence polarization, triplicate. shares compounds with GLD-1 RNA inh. GLD-1/FL-TGE RNA fluorescence polarization. inhibition, % at 5.96 µM. 550 compounds, 10% hits. AID 2459, 2010;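 active = average inhibition across triplicates above the hit cutoff set in the primary screen, cut at about 32% in these data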;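 also: 0% = GLD-1 with RNA probe and DMSO and 100% = wells lacking GLD-1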
E coli Lon conf: E. coli Lon protease inhibitor retest, confirmation, biochemical, fluorescence polarization. shares compounds with eLon inh. purified E. coli Lon. inhibition, % at 7.94 µM. 1,400 compounds, 31% hits. AID 602230, 2012; in the data active = inhibition above about 16%;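 also: 0% = enzyme with probe and DMSO and 100% = no enzyme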
* marks the source's active call; other numbers are inactive results; . = no result given. In the library only some 1.5% were active in any assay of this set; here they are far more common.

SMILES	MEX-5 binding	GLD-1 RNA inh	MCL1 BIM primary	EBV gp42 inh	eLon inh	BCLXL inh	GLD1 RNA confirm	others
O=C(Nc1ccc(Cl)cc1)Nc1ccc(N2CCC(C(F)(F)F)CC2)nc1	-9	38*	32	36	47*	31*	23	E coli Lon conf=8
CCOC(=O)c1cc2sccc2n1CC(=O)OC(C)C	2	3	7	-12	-1	5	.
O=c1c2cccc(Cl)c2nc2n1Cc1ccccc1-2	-2	42*	19	-17	-4	11	1
C=CCN1C(=O)N/C(=C/c2ccc(C)o2)C1=O	-4	42*	24	-7	12	16	-14
CCNC(=O)C1(C)CCCN1C(=O)c1ccc2c(c1)OCO2 (stereo not given)	.	.	.	.	2	.	.
O=C(Cn1c(C(F)(F)F)nc2ccccc21)c1ccccc1	-1	-1	4	-14	-13	4	.
COCCn1c(CN2CCN(c3ccccc3)CC2)nc2c1c(=O)n(C)c(=O)n2C	0	33*	38	.	0	28	-2
CC(C)Sc1nc2ccccc2c(=O)[nH]1	0	-1	-1	-2	-19	0	.
CCOc1ccc(C(=O)n2cnnc2N)cc1	-1	35*	-8	-25	2	-1	4
Cc1ccccc1C(=O)NC(NCc1ccco1)C(Cl)(Cl)Cl (stereo not given)	0	-3	-1	-16	-4	3	.
COc1ccc2cc3c(nc2c1)OCC3	1	-2	5	.	-6	7	.
CC(C)(C)CC(=O)Nc1ccc(-c2nnc3n2CCCCC3)cc1	1	-1	0	.	-5	6	.
Cc1cccc(C)c1NC(=O)c1ccc([N+](=O)[O-])s1	2	9	-3	-2	-6	-1	.
Cc1ccc(C(=O)N/C(=C/c2ccco2)C(=O)Nc2cccc(C(=O)O)c2)cc1	-1	19	11	.	.	16	.
COc1ccccc1NC(=O)COC(=O)c1ccccc1C(=O)N1CCN(c2ccccc2)CC1	-5	33*	44*	13	24*	42*	4	E coli Lon conf=5
O=C1CS/C(=C\[N+](=O)[O-])N1c1ccccc1	-45*	35*	-10	-21	-34	1	56*
Cc1sc2nc(C(C)(C)C)oc(=O)c2c1C	-4	117*	3	-11	-9	4	-2
O=C(Nc1nc2ccccc2c(=O)[nH]1)c1ccccc1SCc1ccccc1	0	4	1	-10	2	8	.
COc1ccc(CCN2C(=S)N(C)C(=O)C2CC(=O)Nc2ccc(F)cc2)cc1 (stereo not given)	-4	61*	7	20	-3	5	-2
Cc1ccc(C)c(NC(=S)NCc2ccc3[nH]c4c(c3c2)CCCC4)c1	1	59*	15	2	0	55*	-4
CC1=C(C(N)=O)S(=O)(=O)c2ccccc21	-9	38*	21	12	18*	20	24	E coli Lon conf=29*
CCOc1ccc(NC(=O)CC2S/C(=N/N=C3CCCCCC3)NC2=O)cc1 (stereo not given)	1	39*	2	.	-14	0	1
C/C(=C\C(=O)c1cccnc1)Nc1ccc(O)cc1	-2	31*	8	5	22*	7	-1	E coli Lon conf=8
NNC(=O)CSc1ncc(-c2ccccc2)[nH]1	1	-5	5	-8	15*	-1	.	E coli Lon conf=-4
CCCCNC1=CC(=O)C(=O)c2ccccc21	0	1	-1	-15	-7	5	.
SMILES	MEX-5 binding	GLD-1 RNA inh	MCL1 BIM primary	EBV gp42 inh	eLon inh	BCLXL inh	GLD1 RNA confirm	others
COc1ccccc1C(=O)NC1CC2CCCC(C1)N2Cc1ccccc1 (stereo not given)	.	.	.	.	-12	.	.
COCCNc1ccc([N+](=O)[O-])cc1C(=O)Nc1cccc(C)n1	-2	68*	4	1	-1	5	1
CC(C)=CCc1cc([C@@H]2CC(=O)c3ccc(O)c(CC=C(C)C)c3O2)ccc1O	-3	43*	1	.	-3	2	-6
N#Cc1ccsc1NC(=O)CSc1ncn[nH]1	-1	-4	4	-7	15	4	.
O=C(CSc1ccc(-c2ccco2)nn1)NCc1ccccc1Cl	-4	34*	41*	11	2	42*	-7
CN1CCN(c2nc3nonc3nc2N2CCN(C)CC2)CC1	-5	35*	29	-6	8	33*	4
Nc1ccccc1C(=O)Nc1cccc2ccccc12	2	.	.	.	9	.	.
O=C(NCCOc1ccc(Cl)cc1)c1ccc2ccccc2n1	.	54*	2	12	-2	4	-4
O=C(COC(=O)c1ccc[n+]([O-])c1)Nc1cc([N+](=O)[O-])ccc1Cl	.	6	.	.	-12	.	.
O=C(CSc1nc2ccccc2[nH]1)N/N=C/C=C/c1ccccc1[N+](=O)[O-]	-1	6	14	-5	3	4	.
Cc1ccc(S(=O)(=O)C(C#N)c2nc3ccccc3nc2OC(C)C)cc1 (stereo not given)	-9	1	1	0	-8	6	.
C=C(C)CSc1nc2nc(C)cc(C)n2n1	-1	35*	35	0	-8	29	-7
O=C(NC1CC(=O)N(c2cccc(F)c2)C1)C(=O)c1c[nH]c2ccccc12 (stereo not given)	2	3	4	.	-13	2	.
COc1ccc2nc3ccccc3[n+]([O-])c2c1	.	.	.	.	194*	.	.	E coli Lon conf=138*
CC(=O)Nc1ccc(S(=O)(=O)NCc2ccc3c(c2)cc(C)n3C)cc1	0	44*	32	12	49*	34*	17	E coli Lon conf=22*
CCCCCCCCS(=O)c1sc2nc3c(cc2c1N)CCCC3 (stereo not given)	3	-3	8	-6	-14	11	.
